The values below come from ChEMBL document CHEMBL3988442, “University of Dundee, Small-Polar-MMV Screening Library” (2021).

The target in this test is Sialic acid-binding Ig-like lectin 9 (Homo sapiens) (UniProt Q9Y336). In words: Hs-Siglec9 ALPHAscreen SOP 20170721. On the set-up: scale not given: direction of the effect not stated beside the values. The conditions noted are these: 10 µM.
Sequence of Sialic acid-binding Ig-like lectin 9 (Homo sapiens) (Q9Y336 whole entry): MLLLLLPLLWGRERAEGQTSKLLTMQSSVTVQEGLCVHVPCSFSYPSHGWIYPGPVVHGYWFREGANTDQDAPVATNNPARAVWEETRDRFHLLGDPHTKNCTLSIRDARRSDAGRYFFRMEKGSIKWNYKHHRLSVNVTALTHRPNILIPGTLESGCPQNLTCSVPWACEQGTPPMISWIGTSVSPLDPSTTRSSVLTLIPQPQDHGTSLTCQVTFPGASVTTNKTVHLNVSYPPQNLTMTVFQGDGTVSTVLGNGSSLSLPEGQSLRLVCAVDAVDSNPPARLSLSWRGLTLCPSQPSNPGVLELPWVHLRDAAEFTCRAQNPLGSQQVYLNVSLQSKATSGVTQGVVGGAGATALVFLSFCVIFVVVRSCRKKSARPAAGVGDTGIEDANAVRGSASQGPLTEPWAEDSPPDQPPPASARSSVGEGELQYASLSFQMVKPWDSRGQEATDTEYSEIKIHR
In the case of `CC(c1ccco1)N(C)Cc1nc2c(cnn2C)c(=O)[nH]1` (stereo not given), the Percent Effect came out at 5.24%.
To `CCn1nc(C)c2nnn(CC(=O)Nc3cccc(Cl)c3)c(=O)c21` belongs 3.3%; to `CCCC(=O)NCc1cc(Br)c(OC)c(OC)c1`, 14.4%; to `CC(=O)N(C)CC(=O)Nc1cccc(N2CCN(CC3CC3)CC2)c1`, 0.217%.
To `CS(=O)(=O)N1CC[C@H]2[C@H](C[C@@H](Cn3cncn3)N2CC2CC2)C1` belongs 7.05%.
To `COc1ccnc(N2CCN(C(=O)CN3CCCC3=O)CC2)n1` belongs -0.685%.
In the case of `Cc1cc(C)n(CC2CCCCN2Cc2cscn2)n1` (stereo not given), the Percent Effect is 14.9%.
To `O=C(CC1CCCC1)N1CCCC(c2n[nH]c3nccnc23)C1` (stereo not given) belongs 3.58%; to `CCc1ccc(CN2CC[C@H]3C[C@H](c4nnc(C)[nH]4)O[C@@H]3C2)o1`, 34.9%.
To `CN(C)CCNC(=O)c1cc(-c2cnc(N3CCCC3)nc2)cn1C` belongs -3.71%; to `Cc1cnn(CCNCc2ccccc2C#N)c1`, 6.11%.
To `Cc1ccc(CN2CCC3(C2)C(=O)N(CC(C)C)c2ccccc23)s1` (stereo not given) belongs 1.8%; to `NC(=O)Nc1cccc(Oc2ccccn2)c1`, -0.357%.
Turning to `CC(CNC(=O)Nc1cn[nH]c1)N1CCc2ccccc2C1` (stereo not given), the Percent Effect was -3.09%.
To `O=C(CCc1ccc(Br)cc1F)NS(=O)(=O)c1ccc2c(c1)OCCO2` belongs 0.4%; to `CC(NC(N)=O)C(=O)N1CCCN(Cc2nccn2C(C)C)CC1` (stereo not given), 0.743%.
To `CN1Cc2c(C(=O)Nc3cccnc3)ncn2-c2ccccc2S1(=O)=O` belongs 4.18%.
For the compound `CN(C(=O)NCCCN1CCCC1)C1CCN(c2ccccc2)C1=O` (stereo not given), the Percent Effect is -4.7%.
To `CCSCCC(=O)Nc1ncn(Cc2cccnc2)n1` belongs 8.4%.
Under `CNC(=O)[C@@]12CCO[C@@H]1CCN(S(=O)(=O)c1cccc(C)c1)C2` stands 0.794%.
